Results: PubChem BioAssay (NCI)
The panel holds about 79,000 compounds, 15% with a hit somewhere; the sample as a whole holds those more often. No stated cut-off is given here; in the data, active means growth inhibition above about 70%; inactive means the rest.

Experiments:
[1] = NCI Yeast Anticancer Drug Screen. Data for the rad52 strain (AID 147);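 further: 0% = growth of vehicle-treated control cultures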; conditions: S. cerevisiae rad52 mutant growth inhibition, active compounds read high
Summary of the method: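 Growth of repair-deficient yeast cells was compared between compound-treated and vehicle-treated cultures to give percent inhibition.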

[2] = NCI Yeast Anticancer Drug Screen. Data for the wt1 strain (AID 149);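 further: 0% = growth of vehicle-treated wt1 cultures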; conditions: S. cerevisiae wt1 strain (SPY 50644) growth inhibition, active compounds read high
Summary of the method: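 Measured: growth of wt1 yeast under compound versus vehicle treatment, reported as inhibition.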

[3] = NCI Yeast Anticancer Drug Screen. Data for the mgt1 strain (AID 153); conditions: S. cerevisiae mgt1 mutant growth inhibition, active compounds read high
Summary of the method: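 Compounds were applied to mgt1 mutant yeast, and growth was then compared against vehicle-treated control cultures to give percent inhibition.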

[4] = NCI Yeast Anticancer Drug Screen. Data for the rad50 strain (AID 155);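 further: 0% = growth of vehicle-only cultures of the same strain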; conditions: S. cerevisiae rad50 strain growth inhibition, active compounds read high
Summary of the method: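 Growth of the mutant yeast was measured after compound exposure and referenced to vehicle-treated cultures.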

[5] = NCI Yeast Anticancer Drug Screen. Data for the mec2-1 strain (AID 157); conditions: S. cerevisiae mec2-1 strain, active compounds read high
Summary of the method: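 Compounds were applied to mec2-1 yeast cells. Their growth was then compared with that of vehicle-treated cultures to give growth inhibition.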

[6] = NCI Yeast Anticancer Drug Screen. Data for the rad14 strain (AID 159);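 further: 0% = growth of vehicle-treated control cultures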; conditions: S. cerevisiae rad14 strain growth inhibition, active compounds read high
Summary of the method: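 Here, inhibition of yeast growth was measured after compound exposure, using a strain with a genetic defect in DNA damage repair and vehicle-treated cultures as the reference.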

[7] = NCI Yeast Anticancer Drug Screen. Data for the sgs1 mgt1 strain (AID 161);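 further: 0% = growth of cultures given vehicle only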; conditions: S. cerevisiae sgs1 mgt1 strain, active compounds read high
Summary of the method: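 Compounds are added to genetically altered yeast, and growth is compared with cultures given vehicle alone to give percent inhibition.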

[8] = NCI Yeast Anticancer Drug Screen. Data for the CLN2oe strain (AID 163);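 further: 0% = growth of vehicle-only control cultures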; conditions: S. cerevisiae CLN2oe strain, active compounds read high
Summary of the method: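 Cells of an engineered yeast line with disturbed cell-cycle regulation are treated with compound. Inhibition of growth is then calculated relative to the vehicle-treated reference.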

[9] = NCI Yeast Anticancer Drug Screen. Data for the cln2 rad14 strain (AID 165);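 further: 0% = growth equal to vehicle treated cultures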; conditions: S. cerevisiae cln2 rad14 strain, active compounds read high
Summary of the method: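 Strain: cln2 rad14 yeast, altered in cell cycle control and DNA damage repair. Read-out: growth inhibition vs vehicle.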

[10] = NCI Yeast Anticancer Drug Screen. Data for the bub3 strain (AID 167); conditions: S. cerevisiae bub3 mutant strain, active compounds read high
Summary of the method: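 Whole-cell yeast assay. The mutant strain was incubated with compounds, and growth inhibition was determined by comparison with vehicle-treated cells.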

[11] = NCI Yeast Anticancer Drug Screen. Data for the wt2 strain (AID 169);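 further: 0% = growth of vehicle-treated yeast cultures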; conditions: S. cerevisiae wt2 strain growth inhibition, active compounds read high
Summary of the method: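 Growth of compound-treated yeast is measured and expressed as inhibition relative to vehicle-only controls.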

[12] = NCI Yeast Anticancer Drug Screen. Data for the mlh1 strain (AID 171);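 further: 0% = growth of vehicle-treated control cultures of the same strain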; conditions: S. cerevisiae mlh1 strain growth inhibition, active compounds read high
Summary of the method: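 Test agents were incubated with yeast bearing a defined DNA damage repair or cell cycle control alteration; values are growth inhibition normalised to vehicle-treated cultures.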

[13] = NCI Yeast Anticancer Drug Screen. Data for the sgs1 strain (AID 173);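 further: 0% = growth of vehicle-only control cultures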; conditions: S. cerevisiae sgs1 mutant, active compounds read high
Summary of the method: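 Strain with an altered DNA repair or cell cycle pathway exposed to compound. Growth then measured. Value = inhibition versus vehicle control.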

[14] = NCI Yeast Anticancer Drug Screen. Data for the mlh1 rad18 strain (AID 175); conditions: S. cerevisiae mlh1 rad18 strain growth inhibition, active compounds read high
Summary of the method: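 A repair-deficient yeast strain is exposed to test compound, and growth is scored relative to vehicle-treated controls.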

[15] = NCI Yeast Anticancer Drug Screen. Data for the rad18 strain (AID 177); conditions: S. cerevisiae rad18 mutant growth inhibition, active compounds read high
Summary of the method: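 DNA-repair-defective yeast; compound treatment; growth inhibition scored against vehicle.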

[16] = NCI Yeast Anticancer Drug Screen. Data for the rad50EPP+ strain (AID 151);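 further: 0% = growth of vehicle-treated control cultures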; conditions: S. cerevisiae rad50 mutant strain, active compounds read high
Summary of the method: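 Measured: growth inhibition of rad50EPP+ yeast. Reference: vehicle-treated controls. Screen uses strains with defined genetic alterations in DNA damage repair or cell cycle control.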

[17] = at 5.0 µM (retest, dose inferred, filed as 0.5)
[18] = at 50.0 µM (retest, dose inferred, filed as 5.0)

Measured: growth inhibition

COc1ccc2nc3c([N+](=O)[O-])ccc(NCCN(C)C)c3c(NCCN(C)C)c2c1
inactive: [1]; at 1.2 µM 15% | [1]; at 3.7 µM 10% | [1]; at 11.0 µM 26% | [1]; at 33.0 µM 28% | [1]; at 100.0 µM 23% | [2]; at 1.2 µM -3% | [2]; at 3.7 µM -3% | [2]; at 11.0 µM -3% | [2]; at 33.0 µM -2% | [2]; at 100.0 µM 0% | [3]; at 1.2 µM 0% | [3]; at 3.7 µM 2% | [3]; at 11.0 µM 1% | [3]; at 33.0 µM 1% | [3]; at 100.0 µM 2% | [4]; at 1.2 µM -1% | [4]; at 3.7 µM 0% | [4]; [17] 16% | [4]; at 11.0 µM 0% | [4]; at 33.0 µM 2% | [4]; [18] 33% | [4]; at 50.0 µM 26.9% | [4]; at 100.0 µM 12% | [5]; at 1.2 µM -1% | [5]; at 3.7 µM -4% | [5]; [17] 15% | [5]; at 11.0 µM -5% | [5]; at 33.0 µM 0% | [5]; [18] 17% | [5]; at 50.0 µM 35% | [5]; at 100.0 µM 3% | [6]; at 1.2 µM -2% | [6]; at 3.7 µM -3% | [6]; at 11.0 µM -3% | [6]; at 33.0 µM -4% | [6]; at 100.0 µM 1% | [7]; [17] -2% | [7]; [18] 14% | [7]; at 50.0 µM 3.95% | [8]; at 1.2 µM -5% | [8]; at 3.7 µM -1% | [8]; at 11.0 µM 1% | [8]; at 33.0 µM -5% | [8]; at 100.0 µM -5% | [9]; [17] 29% | [9]; [18] 61% | [9]; at 50.0 µM 62.4% | [10]; at 1.2 µM -3% | [10]; at 3.7 µM -7% | [10]; [17] 14% | [10]; at 11.0 µM 1% | [10]; at 33.0 µM -3% | [10]; [18] -1% | [10]; at 50.0 µM 20.4% | [10]; at 100.0 µM -3% | [11]; at 1.2 µM -3% | [11]; at 3.7 µM 0% | [11]; at 11.0 µM -1% | [11]; at 33.0 µM -1% | [11]; at 100.0 µM -2% | [12]; at 1.2 µM -1% | [12]; at 3.7 µM -2% | [12]; at 11.0 µM -1% | [12]; at 33.0 µM -1% | [12]; at 100.0 µM 1% | [13]; at 1.2 µM 3% | [13]; at 3.7 µM 6% | [13]; at 11.0 µM 2% | [13]; at 33.0 µM 2% | [13]; at 100.0 µM 2% | [14]; [17] -7% | [14]; [18] 24% | [14]; at 50.0 µM -21.4% | [15]; at 1.2 µM 6% | [15]; at 3.7 µM 6% | [15]; at 11.0 µM 7% | [15]; at 33.0 µM 1% | [15]; at 100.0 µM -6%

COc1ccc2sc3cccc(NCCN(C)C)c3c(=O)c2c1
inactive: [1]; at 1.2 µM -3% | [1]; at 3.7 µM -3% | [1]; at 11.0 µM -1% | [1]; at 33.0 µM 2% | [1]; at 100.0 µM 27% | [2]; at 1.2 µM 1% | [2]; at 3.7 µM 6% | [2]; at 11.0 µM 3% | [2]; at 33.0 µM 2% | [2]; at 100.0 µM 10% | [16]; at 1.2 µM 6% | [16]; at 3.7 µM 8% | [16]; at 11.0 µM 17% | [16]; at 33.0 µM 25% | [16]; at 100.0 µM 61% | [4]; at 1.2 µM 0% | [4]; at 3.7 µM 1% | [4]; [17] -14% | [4]; at 11.0 µM 2% | [4]; at 33.0 µM 7% | [4]; [18] -10% | [4]; at 50.0 µM 25.2% | [4]; at 100.0 µM 31% | [5]; at 1.2 µM 3% | [5]; at 3.7 µM 4% | [5]; [17] -3% | [5]; at 11.0 µM 6% | [5]; at 33.0 µM 9% | [5]; [18] 3% | [5]; at 50.0 µM -4.1% | [5]; at 100.0 µM 12% | [6]; at 1.2 µM -1% | [6]; at 3.7 µM -1% | [6]; at 11.0 µM -1% | [6]; at 33.0 µM 9% | [6]; at 100.0 µM 33% | [7]; [17] -9% | [7]; [18] 38% | [7]; at 50.0 µM 54.6% | [8]; at 1.2 µM -3% | [8]; at 3.7 µM -10% | [8]; at 11.0 µM -4% | [8]; at 33.0 µM -4% | [8]; at 100.0 µM 17% | [9]; [17] 3% | [9]; [18] 6% | [9]; at 50.0 µM 31.6% | [10]; at 1.2 µM -4% | [10]; at 3.7 µM -3% | [10]; [17] 9% | [10]; at 11.0 µM -3% | [10]; at 33.0 µM -1% | [10]; [18] 5% | [10]; at 50.0 µM -4.65% | [10]; at 100.0 µM 1% | [11]; at 1.2 µM 0% | [11]; at 3.7 µM -2% | [11]; at 11.0 µM 0% | [11]; at 33.0 µM -1% | [11]; at 100.0 µM 8% | [12]; at 1.2 µM -1% | [12]; at 3.7 µM 2% | [12]; at 11.0 µM 3% | [12]; at 33.0 µM 4% | [12]; at 100.0 µM 18% | [13]; at 1.2 µM 2% | [13]; at 3.7 µM 1% | [13]; at 11.0 µM 3% | [13]; at 33.0 µM 2% | [13]; at 100.0 µM 16% | [14]; [17] -1% | [14]; [18] -9% | [14]; at 50.0 µM 67.3% | [15]; at 1.2 µM 0% | [15]; at 3.7 µM 0% | [15]; at 11.0 µM 2% | [15]; at 33.0 µM 9% | [15]; at 100.0 µM 27%
